# Over roughly 33,000 sequences, “E-score (-0.5 to 0.5)” has its median near -0.012; the highest 2% begin near 0.29. The full list was thinned out, with the highest values kept by preference.
# Target: T1, Ybr033w (UniProt P38073)
# T1 sequence: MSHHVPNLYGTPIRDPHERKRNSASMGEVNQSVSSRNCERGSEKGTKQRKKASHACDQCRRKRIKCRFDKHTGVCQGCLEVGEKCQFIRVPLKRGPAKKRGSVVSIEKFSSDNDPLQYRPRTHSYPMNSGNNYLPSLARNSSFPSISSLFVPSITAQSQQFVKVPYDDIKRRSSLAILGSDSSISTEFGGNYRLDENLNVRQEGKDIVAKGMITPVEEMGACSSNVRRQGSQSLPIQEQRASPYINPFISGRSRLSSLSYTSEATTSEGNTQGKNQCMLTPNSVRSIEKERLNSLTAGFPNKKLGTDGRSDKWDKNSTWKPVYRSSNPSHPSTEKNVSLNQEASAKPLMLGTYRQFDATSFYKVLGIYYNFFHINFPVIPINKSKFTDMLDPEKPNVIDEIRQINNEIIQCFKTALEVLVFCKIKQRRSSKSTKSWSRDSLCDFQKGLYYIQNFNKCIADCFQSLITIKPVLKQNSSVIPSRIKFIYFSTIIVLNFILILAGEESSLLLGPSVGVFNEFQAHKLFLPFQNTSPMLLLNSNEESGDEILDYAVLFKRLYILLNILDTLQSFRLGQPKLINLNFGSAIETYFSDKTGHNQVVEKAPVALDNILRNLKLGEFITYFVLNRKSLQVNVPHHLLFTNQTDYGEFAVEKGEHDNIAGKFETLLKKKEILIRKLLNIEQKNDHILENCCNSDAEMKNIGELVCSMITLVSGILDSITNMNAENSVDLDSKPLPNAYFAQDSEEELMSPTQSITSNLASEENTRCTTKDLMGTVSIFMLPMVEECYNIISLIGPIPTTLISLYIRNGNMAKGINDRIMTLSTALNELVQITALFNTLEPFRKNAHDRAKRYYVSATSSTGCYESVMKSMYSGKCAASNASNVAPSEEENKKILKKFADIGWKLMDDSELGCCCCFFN
# Assay: PBM E-score (8-mer binding enrichment) (E-score (-0.5 to 0.5)); higher = stronger / more preferred TF binding
# Conditions: protein concentration: 200 nM; construct: GST-full length
# Method in brief: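 Masliner-normalised scans of fluorescent anti-GST signal were the basis for scoring. That signal came from GST-tagged yeast transcription factors applied at about 100-200 nM to double-stranded universal all-10-mer Agilent arrays on fresh or once-stripped slides. Each ungapped eight-base word, pooled with its reverse complement, received an E-score from the Universal PBM Analysis Suite.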
row,Sequence,PBM E-score
1,TATTACAA,0.307
2,AAATTGAA,0.127
3,AAATGTTG,-0.0479
4,AATGAAAT,0.282
5,GAAAGCGA,0.101
6,AGCCCAGC,-0.2
7,ATCTAGAA,0.214
8,CGTTCTAC,0.00885
9,ATGTTAAA,0.289
10,GCAGTCCA,-0.029
11,TAAATAGA,0.0889
12,TAGTTAAA,0.296
13,GTACGCTA,-0.178
14,CGAACAAA,0.191
15,ATCGTTAA,0.24
16,ACGAGTGC,-0.0558
17,GACATTCA,0.0222
18,GCGGAATA,0.293

row,Sequence,PBM E-score
1,AGAACTAT,0.275
2,GATCAAAA,0.296
3,ACATGTTC,0.0642
4,TGACCACA,0.0413
5,CGGCTCAA,0.103
6,ACAGTCGT,-0.164
7,ATTGTTTG,0.118
8,CAATATAC,0.0977
9,AATGGTCA,0.205
10,CTTCATTA,0.291
11,AGAAATAC,0.104
12,TACTCACA,0.158
13,AGCCTATA,0.0186
14,CTCCACGA,-0.0474
15,TAACGGAA,0.153
16,TAGAATAA,0.205
17,ATGACAAG,-0.0461

# From the supplement of paper PMC3334620
